Compound activity as filed in PubChem BioAssay.
Rows were chosen to be rich in hits. Some 27% of all compounds tested hit in one or more screens of this group.
CYP2C19 inhib: human CYP2C19 inhibition | P33261 | CYP2C19 Supersomes, luciferin-H EGE luminescence, 30 min | inhibition, % at 5 µM | hit rate 21% among 96,000 | AID 778;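 active means CYP2C19 inhibition above a set limit at 5 µM in the primary screen, cut at about 50% in these data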;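 further: plate controls were negative control wells for no effect and 2.5 mM tranylcypromine positive control for full effect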
sEH inh: inhibitors of human soluble epoxide hydrolase | P34913 | recombinant human sEH enzymatic activity assay | inhibition, % at 2 µM | hit rate 0.34% among 91,000 | AID 707; in the data active means inhibition above about 80%
Target sequence (P34913 whole entry, looked up): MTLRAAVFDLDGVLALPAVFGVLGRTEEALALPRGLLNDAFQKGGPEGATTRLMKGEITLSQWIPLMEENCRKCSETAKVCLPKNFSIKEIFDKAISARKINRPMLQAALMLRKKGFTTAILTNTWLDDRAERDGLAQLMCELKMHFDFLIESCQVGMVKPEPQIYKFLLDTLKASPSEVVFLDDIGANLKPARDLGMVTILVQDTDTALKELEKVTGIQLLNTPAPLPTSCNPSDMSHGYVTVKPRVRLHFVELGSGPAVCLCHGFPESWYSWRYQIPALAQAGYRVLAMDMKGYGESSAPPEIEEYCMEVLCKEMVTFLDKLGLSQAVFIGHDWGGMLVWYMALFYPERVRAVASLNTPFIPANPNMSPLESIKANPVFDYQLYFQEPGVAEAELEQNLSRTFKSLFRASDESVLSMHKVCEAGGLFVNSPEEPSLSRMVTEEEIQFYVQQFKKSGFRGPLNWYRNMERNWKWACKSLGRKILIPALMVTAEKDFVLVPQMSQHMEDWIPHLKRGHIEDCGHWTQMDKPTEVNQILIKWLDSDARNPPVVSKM
CYP2C19 act: activators of human cytochrome P450 2C19; P33261; recombinant CYP2C19, luciferin-H EGE luminescence; stronger effect = higher value; 0 = fully inhibited enzyme, 1 = untreated enzyme; 96,000 tested, under 10 active; activation factor at 5 µM;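 active means activation factor of at least 2 at 5 µM in the primary screen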;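 further: 0 = wells with 2.5 mM tranylcypromine and 1 = vehicle-only wells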
CYP2C9 inh: blocks human cytochrome P450 2C9. CYP2C9 Supersomes, luciferin-H conversion, luminescence. inhibition, % at 5 µM. hit rate 20% among 96,000. AID 777;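 active means blocking of liver enzyme CYP2C9 beyond about 50% at 5 µM, limit read from the data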
sEH act: increases human soluble epoxide hydrolase activity | hit rate 0.04% among 91,000 | purified human sEH enzymatic activity, activator screen | P34913 | AID 717 | activation, % at 2 µM; in the data active means activation above about 37%
CYP2C9 activ: increases human cytochrome P450 2C9 activity | recombinant CYP2C9, luciferin-H conversion, luminescence; stronger effect = higher value; factor 1 = untreated enzyme, 0 = blocked | activation factor at 5 µM | hit rate 1.4% among 96,000 | AID 1024;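 active means activation factor of 2 or more for CYP2C9 at a 5 µM dose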;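 further: 0 = sulfaphenazole-blocked wells and 1 = vehicle-only wells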
Numbers without * were called inactive; . = no result given.

SMILES	CYP2C19 inhib	sEH inh	CYP2C19 act	CYP2C9 inh	sEH act	CYP2C9 activ
Cc1nn(C)cc1CNC(=O)c1ccc(Br)o1	14	0	0.9	8	2	0.9
COc1ccc(S(=O)(=O)N2CCC(O)(c3ccc(Cl)cc3)CC2)cc1	68*	14	0.3	-134	-16	2.3*
Cn1c(=O)c2c(nc(OCc3cccnc3)n2Cc2c(F)cccc2Cl)n(C)c1=O	17	1	0.8	52*	3	0.5
CN(c1ccccc1)S(=O)(=O)c1ccc(NC(=O)c2ccc(-c3ccccc3)cc2)cc1	62*	-1	0.4	84*	5	0.2
Cc1nnsc1NC(=O)OCc1ccc(C(C)(C)C)cc1	32	-3	0.7	12	6	0.9
CCN(CC)CCN1C(=O)C(=O)/C(=C(/O)c2ccc(OC)cc2)C1c1ccco1 (stereo unspecified)	-8	-1	1.1	-2	2	1
CC(=O)N=c1cccc(NC(C)=O)n1O	-13	-12	1.1	-16	13	1.2
CCOC(=O)C1=C(C)N=C2SC(C)C(=O)N2C1c1ccc(OCC)c(OCC)c1 (stereo unspecified)	54*	-4	0.5	61*	6	0.4
O=C(COC(=O)c1ccccn1)NC1CCCCC1	28	6	0.7	77*	-5	0.2
COc1ccc(NC(C)C(=O)N/N=C/c2ccccc2OCc2ccc(Br)cc2)cc1 (stereo unspecified)	30	6	0.7	69*	0	0.3
CN=C(Nc1ccc(Cl)cc1)c1ccc(C(F)(F)F)cc1	80*	-10	0.2	25	12	0.7
Cc1ccc(S(=O)(=O)NCCC(=O)NCc2ccccc2)cc1	16	.	0.8	-36	.	1.4
CN1C(=O)C(O)(CC(=O)c2ccc(F)cc2)c2cc(Br)ccc21 (stereo unspecified)	79*	.	0.2	33	.	0.7
CCn1cc(/C=C(/C#N)S(=O)(=O)c2ccccc2)cn1	31	6	0.7	-204	-2	3*
Cc1ccsc1/C=N/NC(=O)c1c[nH]c2ccccc12	31	7	0.7	24	-6	0.8
O=S(=O)(c1ccc(F)cc1)N1CCN(c2nc(-c3ccc(F)cc3)cs2)CC1	-6	-14	1.1	-6	13	1.1
CCCCNc1cc(C)oc(=O)c1C(C)=O	-12	-2	1.1	-14	-3	1.1
COc1ccccc1CCNC(=O)c1cnn2c(C(F)F)cc(C)nc12	77*	.	0.2	-60	.	1.6
COc1ccc(OC)c(N=C(C)C2=C(O)COC2=O)c1	34	.	0.7	18	.	0.8
COc1ccc(Br)cc1C(=O)NCc1cccnc1	56*	0	0.4	-54	0	1.5
Cc1[nH]n(-c2ccc(Cl)cc2)c(=O)c1C=Nc1ccc(S(=O)(=O)N2CCOCC2)cc1	-2	6	1	14	-6	0.9
O=C(CN1CCC(C(O)(c2ccccc2)c2ccccc2)CC1)Nc1ccccc1	9	-2	0.9	78*	2	0.2
CC(=O)c1ccc(NC(=O)Oc2ccccc2)cc1	54*	-4	0.5	39	6	0.6
CC(C)CNC(=O)COC(=O)c1ccc(Cl)c(S(N)(=O)=O)c1	0	-1	1	-8	3	1.1
CC1(C)C(c2ccccc2)=[N+]([O-])CN1O	-4	.	1	-9	.	1.1
SMILES	CYP2C19 inhib	sEH inh	CYP2C19 act	CYP2C9 inh	sEH act	CYP2C9 activ
CC(=O)c1c(C)[nH]c2ccccc2c1=O	-15	5	1.1	-40	-4	1.4
COC(=O)C1=C(O)/C(=C\c2ccc(CNC(=O)C(=O)Nc3ccc(C)cc3)o2)N=C1C	59*	9	0.4	88*	-8	0.1
CCOc1ccccc1OCCCOc1ccc(C)cc1Cl	8	-5	0.9	-19	7	1.2
O=C(Cn1ncc2c1-c1ccccc1OC2)Nc1nc2ccccc2s1	46	7	0.5	55*	-5	0.4
O=C(Nc1ccc2c(c1)OCCO2)C1CCCN(S(=O)(=O)c2cccc3nsnc23)C1 (stereo unspecified)	32	57	0.7	42	-59	0.6
O=C(CSc1nnc(-c2ccco2)n1Cc1ccco1)Nc1ccccc1	19	11	0.8	64*	-8	0.4
O=C(CSc1nnnn1-c1ccccc1)N1CCc2ccccc21	-6	3	1.1	-9	2	1.1
O=C(CSc1nnc(-c2ccco2)o1)NC(=O)C1COc2ccccc2O1 (stereo unspecified)	61*	.	0.4	-90	.	1.9
COc1ccc(CC(=O)OCC(=O)Nc2c(C)n(C)n(-c3ccccc3)c2=O)cc1	-23	.	1.2	-18	.	1.2
Cc1cc(C)cc(NC(=O)c2ccc(CSc3nnc(C)s3)cc2)c1	36	1	0.6	-98	-2	2*
COC(=O)CSc1ccc(-c2nc3ccc(C)cc3[nH]2)cn1	13	57	0.9	18	-58	0.8
Fc1cccc(Cl)c1CNCc1ccccc1Cl	86*	-6	0.1	30	9	0.7
O=C1C2C3C=CC(C3)C2C(=O)N1Cc1cccnc1 (stereo unspecified)	-6	8	1.1	3	-6	1
CCCN(CCC)S(=O)(=O)c1ccc(C(=O)Nc2ccc(OCC(=O)N3CCOCC3)cc2)cc1	20	35	0.8	80*	-36	0.2
Cc1cc(C(F)(F)F)n2nc(-c3cnn(C)c3C(F)(F)F)cc2n1	35	12	0.6	-22	-12	1.2
O=C(NCc1ccc2c(c1)OCO2)c1ccc(N2C(=O)C3CCCCC3C2=O)cc1 (stereo unspecified)	15	24	0.8	24	-21	0.8
CSCCC1NC2(C(=O)Nc3c(Cl)cccc32)[C@@H]2C(=O)N(C3CCCC3)C(=O)[C@H]12 (stereo partly specified)	20	-7	0.8	12	8	0.9
O=C(Nc1ccc(Cl)c(Cl)c1)OCc1cccnc1	64*	.	0.4	47	.	0.5
COc1ccc(-c2nnc(SCC(=O)Nc3ccc4c(c3)OCCO4)n2N)cc1OC	4	-2	1	58*	3	0.4
O=C(Nc1nc2ccccc2s1)C1CCCO1 (stereo unspecified)	40	-12	0.6	18	13	0.8
Cn1c(SCC(=O)N2CCCCC2)nc2cccnc21	9	3	0.9	0	-2	1
N#Cc1ccccc1Cn1c(=O)n(C2CCCC2)c(=O)c2ccccc21	86*	8	0.1	96*	-11	0
Cc1nnc(SCc2ccc(C(=O)O)cc2)s1	-6	-8	1.1	2	7	1
Cc1cc(C)n2cc(CSCc3ccco3)nc2n1	9	4	0.9	70*	-1	0.3
Cc1cc(C)nc(N(C#N)CN2C(=O)c3ccccc3C2=O)n1	-5	.	1.1	-180	.	2.8*
CC(C)Sc1nnc(-c2c[nH]c3ccccc23)n1C	68*	.	0.3	19	.	0.8
COc1cc(C2NC(=O)NC(C)=C2C(=O)OCc2ccccc2)ccc1O (stereo unspecified)	30	.	0.7	41	.	0.6
COC(=O)c1cn(-c2ccccc2)nc1-c1ccncc1	37	-2	0.6	22	3	0.8
